This is a sample that favours compounds with a hit; in the whole collection about 2.4% have one here.
NOD2 RIPK2 PPI: inhibitors of human NOD2-RIPK2 interaction | AID 624267 | O43353 | inhibition, % at 4.98 µM | hit rate 0.38% among 360,000 | CHO BLA complementation NOD2-RIPK2, CCF4 ratio; in the data active = inhibition above about 21%;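 also: 0% = vehicle only and 100% = reference blocker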
Target sequence (O43353 whole entry, looked up): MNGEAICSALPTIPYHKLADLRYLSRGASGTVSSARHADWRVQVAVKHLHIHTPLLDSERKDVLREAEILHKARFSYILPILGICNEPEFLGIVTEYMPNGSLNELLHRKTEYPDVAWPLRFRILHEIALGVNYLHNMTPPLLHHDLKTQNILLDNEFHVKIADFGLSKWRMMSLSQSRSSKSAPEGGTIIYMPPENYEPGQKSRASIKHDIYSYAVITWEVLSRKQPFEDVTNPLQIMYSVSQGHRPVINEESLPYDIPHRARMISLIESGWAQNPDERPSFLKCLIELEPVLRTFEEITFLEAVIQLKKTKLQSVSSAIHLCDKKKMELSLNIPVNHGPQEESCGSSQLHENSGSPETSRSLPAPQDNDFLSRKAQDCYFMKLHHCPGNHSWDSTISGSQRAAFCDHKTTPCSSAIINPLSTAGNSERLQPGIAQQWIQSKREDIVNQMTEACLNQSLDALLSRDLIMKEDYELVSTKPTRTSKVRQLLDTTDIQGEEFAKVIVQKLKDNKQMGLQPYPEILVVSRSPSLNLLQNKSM
TLR4 MyD88 comp: inhibitors of human TLR4-MyD88 binding | AID 861 | hit rate 0.18% among 200,000 | O00206+Q99836 | HeLa CL3-4 TLR4/MyD88 BLA complementation, FRET ratio | inhibition, % at 8.4 µM; in the data active = inhibition above about 25%;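 also: 0% = vehicle and 100% = reference inhibitor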
TMEM16A inh: mouse TMEM16A channel inhibition, primary screen | Q8BHY3 | HEK293 TMEM16A/YFP iodide influx fluorescence, ionomycin | normalized B-score (activity score, 25-100; higher = stronger inhibition) at 10 µM | hit rate 1.2% among 310,000 | AID 588511;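 active = ratio plate-corrected score three or more library SD toward inhibition, starting fluorescence score within five deviations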;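 also: score derived from kinetic fluorescence span divided by baseline fluorescence per well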
HTR2A ag: mouse HTR2A agonism via beta-arrestin recruitment; hit rate 0.66% among 360,000; AID 624169; activation, % at 7.6 µM; P35363; CHO-K1 mHTR2A beta-arrestin complementation, luminescence; percent of 30 µM serotonin response;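 active = activation above a run cutoff, the mean activation of all tested compounds plus 3 SD, cut at about 14% in these data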;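 also: 0% = plate median of compound wells and 100% = 30 µM serotonin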
TMEM16A act: activators or potentiators of mouse TMEM16A chloride channel | Q8BHY3 | HEK293 TMEM16A/YFP-H148Q/I152L, iodide quench fluorescence; active compounds read low | B-score at 10 µM | hit rate 0.3% among 340,000 | AID 623877;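 active = fluorescence-ratio B-score plate-corrected deviation score at least 3 library SD below zero, with starting fluorescence score within 5 deviations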;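 also: channel opened by trigger with iodide after compound preincubation; score built on the fluorescence ratio of max minus min over baseline; more negative score means more quench and so TMEM16A activation or potentiation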
TLR9-MyD88 block: blocks human TLR9 binding to MyD88 | CHO BLA complementation TLR9-MyD88, CCF4 FRET ratio | Q9NR96+Q99836 | inhibition, % at 4.98 µM | hit rate 0.21% among 340,000;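 active = inhibition above the mean over all tested compounds plus 3 SD, cut at about 21% in these data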;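 also: 0% = DMSO only wells and 100% = clavulanate BLA inhibitor control wells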
MOR ag counter: counter-screen for mouse HTR2A agonists: human mu opioid receptor agonists | AID 624380 | hit rate 5.3% among 2,300 | U2OS OPRM1 beta-arrestin PathHunter, luminescence; DMSO 0%, DAMGO 9.3 µM 100% | shares compounds with HTR2A ag | activation, % at 9.3 µM;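 active = mean activation above the mean of DMSO-only wells plus 3 SD, cut at about 0.5% in these data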
HTR2A ag conf: confirmation of mouse HTR2A serotonin receptor agonists; shares compounds with HTR2A ag; CHO-K1 PathHunter beta-arrestin recruitment, luminescence; DMSO 0%, 30 µM serotonin 100%; activation, % at 7.6 µM; hit rate 19% among 2,300;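 active = mean activation across triplicates above the hit threshold derived in the original primary screen, cut at about 15% in these data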
NOD2 RIPK2 conf: confirmation of human NOD2-RIPK2 interaction inhibitors; hit rate 70% among 1,200; inhibition, % at 4.98 µM; CHO cells, NOD2-RIPK2 BLA complementation, CCF4 FRET; AID 624370; shares compounds with NOD2 RIPK2 PPI;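 active = mean inhibition across replicates above a set limit taken from the earlier primary screen, cut at about 21% in these data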;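 also: 0% = DMSO-only wells and the high end = clavulanate BLA-blocked wells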
NOD2 BLA counter: NOD2-RIPK2 counterscreen BLA reporter activity. shares compounds with NOD2 RIPK2 PPI. CHO BLA reporter, CCF4 FRET ratio. inhibition, % at 4.98 µM. hit rate 57% among 1,200;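 active = mean inhibition above the low-control mean inhibition plus three low-control SD, cut at about 11% in these data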;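 also: 0% = DMSO only wells and 100% = clavulanate high control wells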
* hit, by the source's call; i = inactive; . = no result shown.

SMILES	NOD2 RIPK2 PPI	TLR4 MyD88 comp	TMEM16A inh	HTR2A ag	TMEM16A act	TLR9-MyD88 block	NOD2 RIPK2 conf	NOD2 BLA counter	others
Nc1c(C(=O)OCC2CCCO2)c2nc3ccccc3nc2n1Cc1cccs1 (centres undefined)	8	-1	i	-1	i	-7	.	.
C#CC[N+]1(C)[C@@H]2CC[C@H]1CC(OC(=O)C(CO)c1ccccc1)C2 (some centres undefined)	5	.	i	-5	i	-3	.	.
CCC1CN2CCc3cc(OC)c(OC)cc3C2CC1CC1NCCc2c1[nH]c1ccc(O)cc21 (centres undefined)	29*	.	.	8	i	-6	27*	0
COC1CC2C=C(C)C=CC=CC(=O)NC(c3ccccc3)CC=CCCC(O)CC(=O)C2=C1O (centres undefined)	67*	.	.	21*	.	.	102*	79*	MOR ag counter=6.0*;HTR2A ag conf=19*
COC(=O)C1=C(C(=O)OC)SC2(S1)C(C(=O)OC)=C(C(=O)OC)Sc1c2ssc1=O	75*	.	.	4	i	2	76*	4
C[C@]12CCC3C(CC[C@@H]4[C@H]5O[C@H]5CC[C@]34C)C1CC[C@@H]2O (some centres undefined)	-2	.	.	9	i	-10	.	.
COc1cc2c(cc1/C=C/[N+](=O)[O-])OCO2	40*	13	.	3	i	-5	65*	-5
Cc1ccc(-c2cc(-c3ccccc3)cc(-c3ccccc3)[n+]2-c2ccc(C(=O)O)cc2)cc1	-2	.	i	12	i	5	.	.
CC(=O)O[C@H]1C[C@@H]2OC3C=C(C)CCC3(C)[C@@]1(C)[C@@]21CO1 (some centres undefined)	24*	.	.	11	i	-2	28*	0
OCCN(CC#CC(O)(c1ccccc1)C1CCCC1)CCO (centres undefined)	6	-4	i	-5	i	1	.	.
Cc1nc2cc(OC(=O)N(C)Cc3cccc(-c4ccncc4)c3)ccc2s1	-8	.	.	20*	.	.	.	.	MOR ag counter=0;HTR2A ag conf=-4
CC1=CC2OC3CC4OC(=O)C=CC=CC(=O)OCCC(C)C(O)C(=O)OCC2(CC1)C4(C)C31CO1 (centres undefined)	23*	.	.	5	i	5	17	-4
N#Cc1c(Br)n(C2OC(CO)C(O)C2O)c2ncnc(N)c12 (centres undefined)	-3	.	.	51*	i	3	.	.	MOR ag counter=0;HTR2A ag conf=100*
C[C@]12CC[C@H](O)CC1=CC(=O)C1C2CC[C@]2(C)C(=O)CCC12 (some centres undefined)	-7	.	.	5	i	1	.	.
CC(=O)OC1CC2OC3C=C(C)CCC3(C)C1(C)C21CO1 (centres undefined)	25*	.	.	3	.	.	27*	0
CC[C@@H](CO)NC(=O)[C@@H]1C=C2c3cccc4c3c(cn4C)C[C@H]2N(C)C1	-7	0	i	.	i	-1	.	.
COc1cc(/C=C/[N+](=O)[O-])ccc1OC(=O)c1cccnc1	22*	.	i	-2	i	-1	86*	6
CCCN1CCc2cccc3c2[C@H]1Cc1ccc(O)c(O)c1-3	14	.	i	62*	i	0	.	.	MOR ag counter=1.4*;HTR2A ag conf=136*
CCN1CCN(C(=O)COc2ccc3c(c2)C(=O)CC2(CCN(C(C)=O)CC2)O3)CC1	5	7	i	0	i	0	.	.
Cc1[nH]c2c(C(F)(F)F)cccc2c1CCN	-11	3	i	48*	i	-12	.	.	MOR ag counter=-1;HTR2A ag conf=32*
